Data reported in PubChem BioAssay.
Some of the results follow. A number with no mark means an inactive call. Calls of active or inactive are those of the source.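 The calls were made as follows, unless noted: active = inhibition reaching about 45% at 4 µM in either replicate (limit read from the data); inactive = the rest.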

Tests used:
[1] = lowers stimulated NF-kB luciferase signal in Jurkat – cell-based, luminescence, single concentration, T-cell NF-kB inhibitor project, confirmation (AID 435020); conditions: PMA/ionomycin-induced, 16 h, at 4 µM, active compounds read high;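 also: plate controls were PMA/ionomycin stimulated DMSO wells for no effect and unstimulated DMSO wells for full effect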
[2] = biological target: Sentrin-specific protease 8 (Homo sapiens) (UniProt Q96LD8); experiment: human SENP8 peptidase blockers, hit retest – biochemical, luminescence, single concentration, confirmation (AID 488912;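 active = mean inhibition across replicates above about 50%, limit read from the data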); conditions: Recombinant SENP8, Z-RLRGG-aminoluciferin luminescence, 60 min; at 12.5 µM; active compounds read high
Sequence of Sentrin-specific protease 8 (Homo sapiens) (Q96LD8 whole entry, looked up, the tested form may be a part): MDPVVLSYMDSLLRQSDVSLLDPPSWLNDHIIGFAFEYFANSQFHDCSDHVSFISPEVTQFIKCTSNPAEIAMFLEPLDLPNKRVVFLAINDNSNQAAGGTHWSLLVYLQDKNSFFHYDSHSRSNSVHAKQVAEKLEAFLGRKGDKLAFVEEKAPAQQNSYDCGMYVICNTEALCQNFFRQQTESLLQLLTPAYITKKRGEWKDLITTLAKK

[3] = biological target: Sentrin-specific protease 6 (Homo sapiens) (UniProt Q9GZR1); experiment: inhibition of human SENP6 catalytic domain – biochemical, luminescence, single concentration, confirmation (AID 488915;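 active = mean inhibition above about 50% in the one-dose retest, limit read from the data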); conditions: recombinant SENP6, Z-RLRGG-aminoluciferin luminescence; at 12.5 µM; active compounds read high
Sequence of Sentrin-specific protease 6 (Homo sapiens) (Q9GZR1 628-1112 limits assumed): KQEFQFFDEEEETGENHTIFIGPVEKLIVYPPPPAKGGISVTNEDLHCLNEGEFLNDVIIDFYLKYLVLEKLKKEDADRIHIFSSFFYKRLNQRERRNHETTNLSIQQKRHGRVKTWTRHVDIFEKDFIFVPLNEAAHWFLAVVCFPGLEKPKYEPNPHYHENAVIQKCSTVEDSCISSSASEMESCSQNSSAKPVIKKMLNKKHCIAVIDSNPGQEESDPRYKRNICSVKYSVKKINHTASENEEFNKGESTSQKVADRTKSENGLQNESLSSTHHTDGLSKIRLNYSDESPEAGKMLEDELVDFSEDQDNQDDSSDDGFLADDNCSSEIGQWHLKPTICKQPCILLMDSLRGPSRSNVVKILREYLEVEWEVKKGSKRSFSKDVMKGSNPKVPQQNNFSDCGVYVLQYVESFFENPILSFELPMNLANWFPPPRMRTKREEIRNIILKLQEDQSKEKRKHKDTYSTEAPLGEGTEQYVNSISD

[4] = biological target: Sentrin-specific protease 7 (Homo sapiens) (UniProt Q9BQF6); experiment: human SENP7 peptidase blockers, hit retest – biochemical, luminescence, single concentration, confirmation (AID 488917;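 active = mean inhibition above about 50% in the one-dose retest, limit read from the data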); conditions: recombinant SENP7, Z-RLRGG-aminoluciferin luminescence, 40 min; at 12.5 µM; active compounds read high
Sequence of Sentrin-specific protease 7 (Homo sapiens) (Q9BQF6 706-1050 limits assumed): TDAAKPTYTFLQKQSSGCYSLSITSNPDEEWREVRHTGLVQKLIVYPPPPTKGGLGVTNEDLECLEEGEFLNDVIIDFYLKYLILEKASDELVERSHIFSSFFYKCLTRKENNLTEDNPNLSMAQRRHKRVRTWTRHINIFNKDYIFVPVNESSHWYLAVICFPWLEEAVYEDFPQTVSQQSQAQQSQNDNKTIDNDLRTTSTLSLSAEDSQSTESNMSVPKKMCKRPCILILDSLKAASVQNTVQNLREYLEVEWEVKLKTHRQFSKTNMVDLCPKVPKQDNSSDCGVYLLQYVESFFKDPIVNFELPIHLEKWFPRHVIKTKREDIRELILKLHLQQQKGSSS

Caspase-3 (Homo sapiens) = Caspase-3 (Homo sapiens) (UniProt P42574); experiment: human caspase-3 activity blockade, out-of-family – biochemical, single concentration, selectivity assay for SENP inhibitor project, confirmation (AID 488918;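 active = mean inhibition above about 50%, limit read from the data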;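 also: plate controls were enzyme with DMSO for no effect and wells without caspase-3 for full effect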); conditions: purified caspase-3, Z-DEVD-aminoluciferin luminescence, 60 min; at 12.5 µM; active compounds read high
Sequence of Caspase-3 (Homo sapiens) (P42574 28-227 limits assumed): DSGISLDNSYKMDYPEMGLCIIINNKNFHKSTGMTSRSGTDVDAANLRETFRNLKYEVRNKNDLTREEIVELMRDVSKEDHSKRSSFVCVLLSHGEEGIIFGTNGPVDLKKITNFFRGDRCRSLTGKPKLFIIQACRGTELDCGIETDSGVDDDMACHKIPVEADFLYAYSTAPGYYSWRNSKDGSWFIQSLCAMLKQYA

[5] = Ultra-Glo luciferase signal interference – biochemical, single concentration, SENP8 reaction pre-completed, artefact control for SENP inhibitor project, confirmation (AID 488919;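 active = mean inhibition above about 50% when retested at one dose, limit read from the data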;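 also: plate controls were DMSO wells with completed reaction for no effect and substrate without enzyme for full effect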); conditions: Pre-incubated SENP8/Z-RLRGG-aminoluciferin, luciferase luminescence interference; at 12.5 µM; active compounds read high

## Cc1ccc(N2CCN(c3ccc([N+](=O)[O-])cn3)CC2)c(C)c1
[1]
  inhibition: 15.2%

## O=C(CSC(=S)N1CCCCC1)c1c(F)cccc1F
[1]
  inhibition: -113%

## O=C(COC(=O)c1ccc(F)cc1)NCC1COc2ccccc2O1 (stereo unspecified)
[1]
  inhibition: 12.1%

## O=C(Nc1ccc(CSc2ccccc2)cc1)c1ccc(CN2CCOCC2)cc1
[1]
  inhibition: 62.3% (active)

## COc1ccccc1NC1=NC(c2ccc(Cl)cc2)N=C(N)N1 (stereo unspecified)
[1]
  inhibition: 18.7%

## N=c1c2c(-c3ccccc3)c(-c3ccccc3)n(Cc3ccccc3)c2ncn1CCCO
[1]
  inhibition: 24.1%

## Cc1cc(N)n2nc(-c3ccc(C(C)(C)C)cc3)cc2n1
[1]
  inhibition: -164%

## Cc1ccc(-n2ncc3c2CC(C)(C)CC3NC(=O)Cc2c(C)noc2C)cc1 (stereo unspecified)
[1]
  inhibition: -15.6%

## CC(=O)Nc1ccc(Nc2c3ccccc3nc3ccccc23)cc1
[1]
  inhibition: 26.9%

## Cc1ccc(SCCSc2ncccn2)cc1
[1]
  inhibition: -64.3%

## O=C(/C=C/c1ccc([N+](=O)[O-])o1)NNC(=O)c1ccc(F)cc1
[1]
  inhibition: 45.4%

## O=C(CCNC(=O)c1ccc(Br)cc1)Nc1cccc(S(=O)(=O)N2CCCCC2)c1
[1]
  inhibition: 0.65%

## O=C(Nc1ccc2c(c1)OCCO2)C1CCCN(c2ncccn2)C1 (stereo unspecified)
[1]
  inhibition: -110%

## CCCC(=O)Nc1nc2ccc(NC(=O)c3c(F)c(F)c(OC)c(F)c3F)cc2s1
[1]
  inhibition: 40.9% (active)

## Cn1nccc1C(=O)NC1CCCc2c1cnn2-c1ccccc1F (stereo unspecified)
[1]
  inhibition: 68.1% (active)

## O=C(NCc1ccc2c(c1)OCO2)c1cc([N+](=O)[O-])ccc1N1CCOCC1
[1]
  inhibition: 38.1%

## CCOC(=O)c1ccc(NC(=O)Cn2cnc3cc(C)c(C)cc32)cc1
[1]
  inhibition: 66.2% (active)

## C/C(=N\NC(=O)c1ccccc1F)c1ccccn1
[1]
  inhibition: 4.3%

## COc1ccc(CNS(=O)(=O)c2cc(-c3cc(C)no3)ccc2C(C)C)cc1
[1]
  inhibition: 41.9%

## COc1ccccc1N1CCN(C(=O)c2cc(=O)c3cc(C)cc(C)c3o2)CC1
[1]
  inhibition: 54% (active)

## COc1ccc(N=C(C)c2sc3ccccc3c2O)cc1
[1]
  inhibition: -7.85%
[2]
  inhibition: 16.5%
[3]
  inhibition: 19.5%
[4]
  inhibition: 14.7%
Caspase-3 (Homo sapiens)
  inhibition: 9.6%
[5]
  inhibition: -5.1%
